From PubChem BioAssay
KKLEB tox: cytotoxicity in KKLEB CF airway cells, primary screen, cytotoxicity control for CF NF-kB inhibitor project, cell-based, uHTS, fluorescence assay plates; KKLEB CF airway cells viability, ATPlite luminescence, overnight; hits give low values; cells stimulated with P. aeruginosa culture filtrate; activity change (cytotoxicity), % at 5 µM; hit rate 0.36% among 360,000; AID 602141, 2011;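 active = corrected activity change at or below -50% at 5 µM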
HIF-2a inh: HIF-2a reporter inhibitors, primary screen, luminescence, 786-0 RCC cells; 786-0 RCC cells HIF-2a reporter, luciferase luminescence, overnight; inhibition, % at 18.8 µM; hit rate 0.72% among 360,000; AID 624352, 2012;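 active = inhibition of the luminescence signal of 40% or more relative to plate controls, in a single-dose primary screen at 18.75 µM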
CF NFkB inh: inhibitors of PAF-induced NF-kB signaling, primary screen, cell-based, GFP fluorescence, uHTS | inhibition, % at 5 µM | AID 588850, 2011 | hit rate 0.86% among 360,000 | KKLEB NF-kB-GFP reporter, GFP fluorescence overnight;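 active = at least 50% inhibition at 5 µM, scaled per plate between neutral and stimulator controls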;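 note: PAF is a Pseudomonas aeruginosa culture filtrate used as stimulus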
Peg3 promoter: Peg3 promoter-driven luciferase inhibitors, primary screen, cell-based, HeLa, luciferase luminescence; AID 588405, 2011; inhibition, % at 20 µM; HeLa PEG-Prom luciferase reporter, overnight; hit rate 1.7% among 360,000;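 active = inhibition of at least 50% at 20 µM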
Beta2AR agonist: beta2AR agonists driving receptor internalization, primary screen, cell-based, FAP fluorogen, flow cytometry; Am2.2-beta2AR cells; response, % (no concentration beside the values); hit rate 0.43% among 340,000;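 active = response above a set limit, near 3 SD of response in nonfluorescent compounds, cut at about 42% in these data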
Target sequence (P07550 whole entry, looked up): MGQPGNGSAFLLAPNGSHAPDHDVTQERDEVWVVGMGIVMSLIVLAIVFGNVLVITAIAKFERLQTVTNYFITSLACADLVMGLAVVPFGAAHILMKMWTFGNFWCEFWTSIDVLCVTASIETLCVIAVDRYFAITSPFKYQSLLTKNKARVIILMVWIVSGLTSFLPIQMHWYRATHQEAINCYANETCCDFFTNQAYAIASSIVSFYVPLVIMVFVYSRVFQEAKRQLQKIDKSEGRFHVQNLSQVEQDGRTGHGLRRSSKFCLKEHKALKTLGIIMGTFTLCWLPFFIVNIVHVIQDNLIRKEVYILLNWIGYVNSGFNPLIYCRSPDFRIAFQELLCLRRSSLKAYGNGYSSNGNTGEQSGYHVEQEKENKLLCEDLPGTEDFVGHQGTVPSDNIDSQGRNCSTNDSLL
MITF TRPM1 inh: inhibitors of MITF-dependent TRPM1 promoter reporter, primary screen, cell-based, SK-MEL-5, single point, luciferase. SK-MEL-5 TRPM1 promoter luciferase, 24 h. inhibition, % at 12.5 µM. hit rate 0.83% among 330,000. AID 488899, 2010;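 active = mean inhibition across replicates of 60% or more, whatever share of single replicates reaches that level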
Large screens that a line does not name were inactive. A selection: hits, their analogues and other compounds. The true share with any hit is near 2.8%.

Cc1ccc(Nc2cc(C)nc(NCc3ccccc3)n2)cc1	Peg3 promoter 73.3
COc1ccccc1CN1C[C@@H]2C[C@@H](c3ccc(Cl)cc3)N3CCC[C@@]23C1=O	none
CCN1/C(=C/c2ccc3cc(C)ccc3[n+]2CC)Sc2cc(C)ccc21	HIF-2a inh 63, Peg3 promoter 97, MITF TRPM1 inh 85 (no result: Beta2AR agonist)
Oc1[nH]c(N=C2N=c3ccccc3=N2)c2ccccc12	none
CCCSc1cc(N2CCN(C)CC2)nc(-c2ccc(OC)cc2)n1	Peg3 promoter 55
COc1ccc2nc(NC(=O)c3ccc([N+](=O)[O-])o3)sc2c1	CF NFkB inh 66
Cc1cc2oc3cc(NCCC4CCCN4C)ccc3c(=O)c2cc1C (stereo unspecified)	Peg3 promoter 83.2
CN(C(=O)c1cccc(NC(=O)Cc2ccc(NC(=O)C3CCCN(C(=O)CCc4ccccc4)C3)cc2)c1)C1CCCCC1 (stereo unspecified)	none
COc1cc([C@@H]2C[C@H]3CN(c4ccccc4)C(=O)[C@]34CCCN24)cc(OC)c1OC	Peg3 promoter 86.9
CCS(=O)(=O)CCSc1nc2ccccc2o1	none
CCOC(=O)c1[nH]c2ccc(OC)cc2c1NC(=O)CN1CCc2ccccc2C1	Peg3 promoter 54.8
COc1ccc(CC(N)c2csc(NC(=O)C(c3ccccc3)c3ccccc3)n2)cc1 (stereo unspecified)	Peg3 promoter 98 (no result: Beta2AR agonist, MITF TRPM1 inh)
Cc1ccc(-c2nc(-c3ccccc3)no2)cc1	none
N=c1n(CCN2CCCC2)c2ccccc2n1CC(O)c1ccco1 (stereo unspecified)	none
Cc1ncc(CO)c2c1Oc1nc(-c3ccccc3)nc(SCC(=O)N3CCOCC3)c1C2	Peg3 promoter 80
CC(=O)Nc1ccc(-c2ccnc3c2CC(C)(C(=O)Nc2ccc(F)c(Cl)c2)O3)cc1 (stereo unspecified)	none (no result: Beta2AR agonist, MITF TRPM1 inh)
Cc1ccc(C)c(NC(=O)c2cc3ccccc3o2)c1	none
CCC(=O)NC(c1ccco1)c1cc(Br)c2cccnc2c1O (stereo unspecified)	none (no result: Beta2AR agonist, MITF TRPM1 inh)
Cc1ccc(-c2nn(-c3ccccc3)cc2/C=N/NC(=O)CSc2nnc(C)n2-c2ccccc2)cc1	Beta2AR agonist 89
Clc1ccc(-n2nnnc2-c2cnc(-c3ccncc3)nc2-c2cccs2)cc1	none
CCN(CC)CCC(=O)N1C/C(=C/c2ccccc2)C(=O)/C(=C\c2ccccc2)C1	HIF-2a inh 82.7, CF NFkB inh 86.0, Peg3 promoter 94.2 (no result: MITF TRPM1 inh)
O=C1C(c2ccccc2)=[N+]([O-])c2ccccc21	Peg3 promoter 88.1
COC(=O)C(C(=O)OC)c1ccccc1NS(=O)(=O)c1c(C)cc(C)cc1C	none (no result: KKLEB tox, CF NFkB inh, Peg3 promoter, Beta2AR agonist, MITF TRPM1 inh)
O=C(Nc1ccccn1)C(c1ccccc1)c1ccccc1	none (no result: Beta2AR agonist, MITF TRPM1 inh)
Cc1ccc(S(=O)(=O)N(C)C)cc1NC(=O)CN1C(=O)NC2(CCc3ccccc32)C1=O (stereo unspecified)	none (no result: Beta2AR agonist, MITF TRPM1 inh)
CC(=O)c1ccc(S(=O)(=O)N2CCN(CC(=O)Nc3ccc(Cl)c([N+](=O)[O-])c3)CC2)cc1	none
CN(CCNC(=O)c1c[nH]c2c1ccc1ccccc12)CCNC(=O)c1c[nH]c2c1ccc1ccccc12	Peg3 promoter 97
C=C1CCC[C@]2(C)C[C@H]3OC(=O)C(CNC(C)CCCC(C)C)[C@H]3CC12 (stereo partly specified)	Peg3 promoter 104
Oc1c(CN2CCc3ccccc3C2)cc(Cl)c2cccnc12	Peg3 promoter 50, MITF TRPM1 inh 75
Cc1ccccc1CC1(CO)CCCN(C(=O)c2ccoc2)C1 (stereo unspecified)	none (no result: Beta2AR agonist, MITF TRPM1 inh)
COc1ccc(C(=O)NCCNC(=O)c2ccccn2)cc1	none
COc1ccccc1C1c2ccc3ccccc3c2Oc2ncn(CCN(C)C)c(=N)c21 (stereo unspecified)	Peg3 promoter 103, MITF TRPM1 inh 69
C[C@@H]1CN([C@H](C)CO)S(=O)(=O)c2ccc(C3=CCCCC3)cc2O[C@H]1CN(C)C(=O)Cc1cccnc1	none (no result: Beta2AR agonist, MITF TRPM1 inh)
Cc1ccc2nc(Nc3nc(CSc4nnnn4-c4ccccc4)cc(=O)[nH]3)nc(C)c2c1	none
C[C@]12C=CC(=O)C=C1CC[C@@H]1C2C(O)C[C@@]2(C)C1CC[C@]2(O)C(=O)COC(=O)CCC(=O)NC(CC(=O)O)C(=O)O (stereo partly specified)	CF NFkB inh 76.9
COC1OC(c2ccccc2)=C(c2cnc(N)nc2)c2ccc(F)cc21 (stereo unspecified)	none (no result: KKLEB tox, CF NFkB inh, Peg3 promoter, Beta2AR agonist, MITF TRPM1 inh)
COC(=O)[C@]12CCCCC=C1N(Cc1ccccc1)C(=O)[C@H](CC(=O)N1CCCCC1)C2	none (no result: KKLEB tox, CF NFkB inh, Peg3 promoter, Beta2AR agonist, MITF TRPM1 inh)
COc1cccc(-n2c(SCC(=O)N3CCOCC3)nc3c([nH]c4ccccc43)c2=O)c1	KKLEB tox -55
FC(F)(F)c1nc(-c2cccs2)ncc1-c1nnnn1-c1ccc(Cl)cc1	Peg3 promoter 68.6
CCCCCCCCN1C(=O)[C@H](CC(=O)N2CCSCC2)C[C@@]2(C(=O)OC)CC(C)(C)CC=C12	none (no result: KKLEB tox, CF NFkB inh, Peg3 promoter, Beta2AR agonist, MITF TRPM1 inh)
O=C(Nc1nc(-c2ccccn2)cs1)c1ccc(-c2ccccc2F)o1	Peg3 promoter 68.5
COc1cccc(N(C(=O)c2ccco2)c2nc(-c3sc(NC(=O)c4ccco4)nc3C)cs2)c1	MITF TRPM1 inh 73
O=C(c1cc(-c2ccc(Cl)cc2)n(-c2ccc(Cl)c(Cl)c2)n1)N1CCOCC1	none
CC1(c2nnnn2Cc2ccccc2)CCC(=O)N1Cc1ccc(F)cc1 (stereo unspecified)	none (no result: KKLEB tox, CF NFkB inh, Peg3 promoter, Beta2AR agonist, MITF TRPM1 inh)
COc1ccc2sc(-c3ccccc3OC)c(-c3ccc(OCCN(C)C)cc3)c2c1	Peg3 promoter 89
O=C(OCc1c(F)cccc1Cl)c1cnccn1	none
CC(C)C[C@@H]1COc2cccc(N(C)CCO)c2S(=O)(=O)N1	none (no result: KKLEB tox, CF NFkB inh, Peg3 promoter, Beta2AR agonist, MITF TRPM1 inh)
CCN1/C(=C/c2ccc3cc(C)ccc3[n+]2C)Sc2ccc3sccc3c21	HIF-2a inh 42, Peg3 promoter 111, MITF TRPM1 inh 77
Cc1occc(=O)c1OC(=O)Nc1ccc(Cl)c(Cl)c1	KKLEB tox -65.4, CF NFkB inh 77.4
O=C(COC(=O)c1c2c(nc3ccccc13)CCCC2)Nc1ccc2c(c1)OCO2	none
